This is a sample that favours compounds with a hit; in the whole collection about 21% have one here.
CHX counter = Cycloheximide Counterscreen for Small Molecule Inhibitors of Shiga Toxin | cell reporter, cycloheximide protein synthesis inhibition counterscreen | max response, % | 300,000 compounds, 12% hits; in the data active means max response mostly above about 13%, no sharp cut-off; inactive means mostly below about 14%; further: read at 38.3 µM for the half of the compounds with a filed dose; 0% is about no effect
Shiga inhibitor = A qHTS for Small Molecule Inhibitors of Shiga Toxin; Vero cells, Shiga toxin protein synthesis inhibition reporter; inhibition, % at 38.7 µM; 290,000 compounds, 9.2% hits; in the data active means inhibition mostly above about 28%, no sharp cut-off; inactive means mostly below about 43%; further: 0% is about no effect
Pf growth 48h = Primary qHTS for delayed death inhibitors of the malarial parasite plastid, 48 hour incubation; Potency, µM (highest dose often 28.7 µM), for inactives: top-dose activity change, negative = inhibition, actives largely listed as inhibitors; 310,000 compounds, 5.9% hits; P. falciparum luciferase growth in erythrocytes, 48 h; further: potency means the concentration at half of the fitted maximal effect; on the % scale 0 is the no-effect control and ±100 the full control effect
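In quantitative HTS format, infected erythrocytes bearing luciferase-reporter parasites were treated for a single generation at 37 C. Luminescence after adding detection reagent served as the growth measure.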
Pf growth 96h = Primary qHTS for delayed death inhibitors of the malarial parasite plastid, 96 hour incubation; P. falciparum luciferase reporter growth, 96 h; Potency, µM (titrated, usually from 28.7 µM), for inactives: top-dose activity change, negative = inhibition, most hits filed as inhibitors; 320,000 compounds, 6.9% hits; AID 504834, 2011; further: potency means the concentration at half of the fitted maximal effect; on the % scale 0 is the no-effect control and ±100 the full control effect
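Erythrocytes infected with luciferase-expressing P. falciparum were dispensed at 2% hematocrit and 0.05% parasitemia (final), then incubated with compounds 96 hours at 37 C in 5% CO2. Luminescence after detection reagent addition reported growth.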
An asterisk follows results filed as active; [ ] = another dose, or the depositor's remark. Unless noted, the call rests on the fitted dose curve; in most records, active means well fitted inhibition curve with a large enough effect; inconclusive means small, poorly fitted or top-dose-only effect, or another doubt; inactive means no such curve, though single readings can be large or run the other way.

What do the screens show for `O=C(CNc1cccc(S(=O)(=O)N2CCCC2)c1)Nc1ccc(C(F)(F)F)cc1`?
Pf growth 48h: 4.15µM*; Pf growth 96h: 1.85µM*

Results for O=C(CSc1nnnn1-c1ccc2c(c1)OCO2)NCc1cccs1 ?
CHX counter: 26.8*; Shiga inhibitor: active; Pf growth 48h: 6.0%

How did Cc1c(NC(=S)N/C(=N/S(=O)(=O)c2ccccc2)c2ccccc2)c(=O)n(-c2ccccc2)n1C do in these assays?
CHX counter: -2.0; Shiga inhibitor: 9.2; Pf growth 48h: 2.4%; Pf growth 96h: 13.2%

Results for COc1cccc(C2N(c3ccc(Cl)cc3)C(=O)C3CCCN32)c1 (stereo not drawn) ?
CHX counter: -1.5; Shiga inhibitor: -3.0; Pf growth 48h: -3.1%; Pf growth 96h: 5.22µM*

What do the screens show for `CCc1ccccc1N(CC(=O)Nc1cccnc1)S(=O)(=O)c1ccccc1`?
CHX counter: -1.3; Shiga inhibitor: -12.8; Pf growth 48h: inconclusive; Pf growth 96h: inconclusive

Results for CN1CCN(C(=O)C2CCC(=O)N(CCc3cccc(F)c3)C2)CC1 (stereo not drawn) ?
CHX counter: -0.1; Shiga inhibitor: -5.8; Pf growth 48h: inconclusive; Pf growth 96h: 9.28µM*

Results for COc1ccc(-c2csc(=NCCO)n2-c2ccccc2)cc1 ?
CHX counter: 17.3*; Shiga inhibitor: 70.9*; Pf growth 48h: -7.2%[0.00184 µM]; Pf growth 96h: 25.9%

Results for COc1ccc(-c2cc(C(=O)NCC(C)C)no2)cc1 ?
CHX counter: 37.9*; Shiga inhibitor: 70.8*; Pf growth 96h: -12.5%

Results for CCCc1cc(C(=O)Nc2ccn(Cc3ccc(C)cc3)n2)no1 ?
CHX counter: 1.0; Shiga inhibitor: 20.9; Pf growth 48h: inconclusive; Pf growth 96h: -14.0%

Results for CC(C)OCCCNC(=S)NNC(=O)c1ccc(Cl)c(Cl)c1 ?
CHX counter: 29.3*; Shiga inhibitor: 65.7*; Pf growth 48h: 46.4%; Pf growth 96h: -15.8%

How did Cn1c(=O)c2ccccc2n2c(CCl)nnc12 do in these assays?
CHX counter: -5.3; Shiga inhibitor: -5.9; Pf growth 48h: inconclusive; Pf growth 96h: inconclusive

Results for Clc1ccc(OCc2nn3c(-c4ccco4)nnc3s2)cc1 ?
CHX counter: 11.6; Shiga inhibitor: 6.2; Pf growth 48h: 14.7µM*; Pf growth 96h: -23.2%

What do the screens show for `COc1ccc(OC)c(C2NC(=O)NC(C)=C2C(=O)Nc2ccc(C)cc2C)c1` (stereo not drawn)?
CHX counter: 14.9; Shiga inhibitor: 16.6; Pf growth 48h: 32.4%; Pf growth 96h: 14.9%

Results for CC(C)(C)c1ccc(C(=O)O/N=C(\N)c2ccccc2)cc1 ?
CHX counter: 59.9*; Shiga inhibitor: 74.2*; Pf growth 48h: -72.1%; Pf growth 96h: inconclusive

Results for C/C(=N\NC(=O)c1cc(C(C)C)[nH]n1)c1ccncc1 ?
CHX counter: 31.6; Shiga inhibitor: 48.9*; Pf growth 48h: 93.2%; Pf growth 96h: -0.6%

What do the screens show for `CC(=O)Nc1cc(Br)ccc1O`?
CHX counter: -1.5; Shiga inhibitor: -12.9; Pf growth 48h: 0.0%; Pf growth 96h: inconclusive

How did CCCNC(=O)c1ccc(CN2CCOCC2)cc1 do in these assays?
CHX counter: 7.1; Shiga inhibitor: 28.4; Pf growth 48h: 31.0%; Pf growth 96h: inactive

How did CC1=C(C)CC(C(=O)Nc2cccc(Cl)c2)C(C(=O)O)C1 (stereo not drawn) do in these assays?
CHX counter: -1.3; Shiga inhibitor: -8.6; Pf growth 48h: -13.8%; Pf growth 96h: 70.9%

How did CC1=NN(c2ccc(C(=O)OC(C)C)cc2)C(=O)/C1=C\C=C\c1ccco1 do in these assays?
CHX counter: 2.7; Shiga inhibitor: 12.4; Pf growth 48h: 2.94µM*; Pf growth 96h: inconclusive

What do the screens show for `CC(C(=O)NC1CCCC1)N1C(=O)c2cccc3cccc1c23` (stereo not drawn)?
CHX counter: -1.1; Shiga inhibitor: 11.0; Pf growth 48h: inconclusive; Pf growth 96h: 2.33µM*

How did Cc1cc(/C=C(\C#N)C(=O)NCC2CCCO2)c(C)n1-c1ccc(Cl)cc1 (stereo not drawn) do in these assays?
CHX counter: 25.5*; Shiga inhibitor: 64.5*; Pf growth 48h: 10.4µM*; Pf growth 96h: 10.4µM*

What do the screens show for `Cn1c(C(C#N)C(=O)c2ccco2)nc2ccccc21` (stereo not drawn)?
CHX counter: 34.0*; Shiga inhibitor: 70.8*; Pf growth 48h: 57.2%; Pf growth 96h: 27.1%

What do the screens show for `Cc1ccc(C(=O)Oc2oc(-c3ccccc3)nc2C=Nc2ccc(N(C)C)cc2)cc1`?
CHX counter: 78.0*; Shiga inhibitor: 130.5*; Pf growth 48h: 161.7%; Pf growth 96h: 96.4%

What do the screens show for `CC(C)[C@H](NC(=O)[C@@H]1CSC2c3ccccc3C(=O)N21)C(=O)N1CCCCC1` (stereo partly drawn)?
CHX counter: 2.3; Shiga inhibitor: -3.7; Pf growth 48h: inconclusive; Pf growth 96h: inconclusive

Results for Cc1cc(OC(F)F)ccc1NC(=S)NCCc1ccccc1 ?
CHX counter: 4.8; Shiga inhibitor: 5.3; Pf growth 48h: 0.0%; Pf growth 96h: -13.2%

Results for O=C(Nc1ccc(NC(=O)c2ccc3c(c2)OCCO3)cc1)c1ccccc1 ?
CHX counter: 8.2; Shiga inhibitor: 22.5; Pf growth 48h: 16.0%; Pf growth 96h: 30.1%

Results for Cn1c(=O)c2sccc2n(Cc2ccccc2)c1=O ?
CHX counter: -2.1; Shiga inhibitor: -6.9; Pf growth 48h: -17.1%; Pf growth 96h: -7.9%

What do the screens show for `COc1cc(O)c(C(CCN2CCCCC2)c2ccc(N(C)C)cc2)c(OC)c1` (stereo not drawn)?
CHX counter: -8.7; Shiga inhibitor: -0.6; Pf growth 48h: 1.31µM*; Pf growth 96h: 0.828µM*

What do the screens show for `C/C(Cn1cnc([N+](=O)[O-])n1)=N/NC(=O)COc1ccccc1Cl`?
CHX counter: 7.3; Shiga inhibitor: 9.4; Pf growth 48h: 2.1%; Pf growth 96h: 55.3%

What do the screens show for `COc1ccc(CCNC(=O)COc2nncc3ccccc23)cc1`?
CHX counter: 0.1; Shiga inhibitor: 2.2; Pf growth 48h: -11.0%; Pf growth 96h: 29.5%

Results for COc1ccc(-n2ncc3c2CC(C)(C)CC3NC(=O)C2CCN(C(C)=O)CC2)cc1 (stereo not drawn) ?
CHX counter: 19.3*; Shiga inhibitor: 22.9*; Pf growth 48h: -4.8%; Pf growth 96h: 12.2%

What do the screens show for `Cc1ccccc1NC(=O)CSc1ccsc1[N+](=O)[O-]`?
CHX counter: -2.1; Shiga inhibitor: -4.5; Pf growth 48h: -13.2%; Pf growth 96h: -3.6%

What do the screens show for `N#Cc1cnn2c(-c3cccc([N+](=O)[O-])c3)ccnc12`?
Pf growth 48h: 15.9%; Pf growth 96h: inconclusive

What do the screens show for `Cc1ccc(-c2cc3ncc(C#N)c(N)n3n2)cc1`?
CHX counter: 24.1*; Shiga inhibitor: 69.4*; Pf growth 48h: 173.9%; Pf growth 96h: 11.3%

How did O=C(Nc1ccccc1C(=O)N1CCOCC1)c1noc2c1CCCC2 do in these assays?
CHX counter: -1.0; Shiga inhibitor: 11.7; Pf growth 48h: 13.5%

How did O=C(CSc1nc(-c2ccccc2)c(-c2ccccc2)o1)NCCCO do in these assays?
CHX counter: 0.9; Shiga inhibitor: -18.6; Pf growth 48h: inconclusive; Pf growth 96h: -5.7%

How did CC1CCCN(C(=O)CN2CCC(c3nc4ccc(Cl)cc4[nH]3)CC2)C1 (stereo not drawn) do in these assays?
CHX counter: -6.3; Shiga inhibitor: -4.5; Pf growth 48h: inconclusive; Pf growth 96h: inconclusive

Bioassay records deposited in PubChem by National Center for Advancing Translational Sciences (NCATS).
